Screening results (PubChem)
ELG1 genotox = qHTS screen for small molecules that induce genotoxicity in human embryonic kidney (HEK293T) cells expressing luciferase-tagged ELG1; HEK293T ELG1-luciferase reporter, luminescence, 16 h; Potency, µM (doses to about 46 µM), most hits filed as activators; 1.3% of 330,000 active; AID 504466, 2011; further: nearly all actives have a fitted effect of over 60% in size
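Step 1: seed 2,000 HEK293T ELG1-luciferase cells per well. Step 2: add compound or DMSO, incubate 16 hr at 37 °C. Step 3: ONE-Glo, 30 min at room temperature, read luminescence.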
FLuc modulator = qHTS profiling assay for firefly luciferase inhibitor/activator using purifed enzyme and Km concentrations of substrates (counterscreen for miR-21 project); Luciferin 4-monooxygenase (Photinus pyralis), P08659; 6.9% of 360,000 active; purified FLuc, Km substrates, luminescence inhibition; Potency, µM (top dose mostly 57.5 µM), hits mostly inhibitors; further: nearly all actives have a fitted effect of over 55% in size
Target sequence (P08659 whole entry, looked up): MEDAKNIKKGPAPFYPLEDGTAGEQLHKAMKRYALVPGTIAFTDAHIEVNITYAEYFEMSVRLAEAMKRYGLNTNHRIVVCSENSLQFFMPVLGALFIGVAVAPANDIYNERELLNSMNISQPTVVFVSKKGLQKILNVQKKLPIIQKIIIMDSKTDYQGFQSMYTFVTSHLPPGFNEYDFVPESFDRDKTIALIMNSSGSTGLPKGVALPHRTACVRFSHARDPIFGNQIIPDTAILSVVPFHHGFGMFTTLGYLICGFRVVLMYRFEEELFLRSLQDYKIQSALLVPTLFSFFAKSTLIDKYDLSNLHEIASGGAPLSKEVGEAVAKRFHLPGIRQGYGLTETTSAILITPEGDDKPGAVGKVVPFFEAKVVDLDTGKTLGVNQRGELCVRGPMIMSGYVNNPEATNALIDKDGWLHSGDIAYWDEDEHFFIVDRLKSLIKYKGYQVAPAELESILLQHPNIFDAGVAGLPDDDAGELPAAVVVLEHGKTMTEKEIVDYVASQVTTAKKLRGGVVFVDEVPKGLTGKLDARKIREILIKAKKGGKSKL
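Biochemical qHTS of compounds, final roughly 60 µM downward over six points, against 10 nM purified firefly luciferase using Km concentrations of substrates (10 uM D-luciferin, 10 uM ATP) in Tris acetate pH 7.5 buffer; luminescence output.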
SMN2 splice enh = qHTS Assay for Enhancers of SMN2 Splice Variant Expression. Potency, µM (titrated, usually from 46.1 µM), usual class: activators. 2.8% of 210,000 active. HEK293 SMN2-luciferase splicing reporter, luminescence, 30-36 h; further: nearly all actives have a fitted effect of over 55% in size
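HEK293 cells carry an SMN2 […]–luciferase reporter in which exon 7 inclusion puts luciferase in frame. Cells were plated 10-12 h before compound addition, then incubated 30-36 h at 37C. ONE-Glo luminescence was read; sodium butyrate at 4.5 mM final served as control.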
NPC1 promoter act = qHTS Assay for NPC1 Promoter Activators | Huh7 NPC1 promoter luciferase reporter, 24 h | Potency, µM (highest dose often 9.22 µM), hits mostly activators | 2.4% of 320,000 active; further: nearly all actives have a fitted effect of over 60% in size
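Cells: Huh7 expressing luciferase under the NPC1 promoter, 1500/well. Seeded 2 h, compound added, incubated 24 h at 37 °C. Luciferase reagent, 10 min ambient, then luminescence.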
Rab9 prom act = qHTS Assay for Rab9 Promoter Activators; Huh7 Rab9 promoter-luciferase reporter, luminescence, 24 h; Potency, µM (top dose mostly 9.22 µM), actives largely listed as activators; 2.8% of 320,000 active; further: nearly all actives have a fitted effect of over 60% in size
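Huh7 cells stably carrying a Rab9 promoter-luciferase reporter, 1500 cells per well in OP-MEM I with 10% FBS, treated with compound 24 hours at 37C. Luciferase activity read by luminescence after 10 minutes with Amplite reagent.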
KinaseGlo FLuc = Counterscreen for Luciferase (Kinase-Glo TM) Inhibition; Kinase-Glo luciferase, ATP luminescence, 8 min; 0.28% of 200,000 active; Potency, µM (doses to about 38.3 µM), actives largely listed as inhibitors; AID 1379, 2008; further: nearly all actives have a fitted effect of over 60% in size
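Compounds were added to a substrate mix at pH 7.2 (50 mM imidazole, 10 uM ATP, within the enzyme's linear range), followed by Kinase-Glo detection reagent; luminescence was measured after 8 minutes at ambient temperature.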
A number is an active result; 0 = inactive; ? = inconclusive; - = no result shown; [ ] = remark or other dose. Rows were chosen to be rich in hits. Some 7.5% of all compounds tested hit in one or more screens of this group. The call rests on the fitted dose curve; in most records, active means well fitted curve in the direction sought with a large enough effect; inconclusive means small, poorly fitted or top-dose-only effect, or another doubt; inactive means no such curve, though single readings can be large; an effect the other way counts as inactive or inconclusive.

SMILES	ELG1 genotox	FLuc modulator	SMN2 splice enh	NPC1 promoter act	Rab9 prom act	KinaseGlo FLuc
COc1ccc(C(=O)O/N=C(\N)c2ccccc2)c(OC)c1	?	1.7µM	3.2µM	3.2µM	?	?
COc1ccccc1/C=N/NC(=Nc1ccc(C)cc1)c1nc2ccccc2s1	?	17µM	0	0	0	0
O=C(CN1CCN(C(=O)c2ccc(-c3nc4ccccc4s3)o2)CC1)Nc1ccc(F)cc1	0	16.9µM	-	0	0	-
COc1ccccc1N1CCN(C(=O)c2cc3c(=O)oc4ccc(C)cc4c3s2)CC1	-	0	0	-	-	-
O=C(Nc1ccc(F)cc1F)c1csc(-c2ccncc2)n1	0	?	0	0	0	0
Cc1ccnc(-n2c(C)cc(/C=N/NC(=O)COc3cccc4cccnc34)c2C)c1	0	13.5µM	-	0	0	-
C/C(=N/Nc1nc(C)cc(C)n1)c1ccc(Br)cc1	0	0	-	0	0	-
Cc1cc(Cl)ccc1OCC(=O)NNC(=O)c1cccnc1	0	19µM	-	0	0	-
c1cnc2c(SCc3ccc(-c4nnco4)cc3)cccc2c1	0	24µM	0	?	?	0
O=C(/C=C/c1ccccc1)NCCOc1ccccc1	?	24µM	?	0	?	0
Cc1ccc(NC(=O)CN2CCN(S(=O)(=O)c3ccc(F)cc3)CC2)cc1C	0	0	-	0	0	-
COc1c(C=O)c(=O)[nH]c2c(OC)cccc12	-	-	0	-	-	0
Cc1ccc2c(c1)[C@H]1[C@H](CO2)[C@H](c2ccccc2)[C@]2(C)C(=O)Nc3cc(F)ccc3C(=O)N12	0	-	-	-	-	-
Cn1cc([N+](=O)[O-])c(C(=O)Nc2ccc3nc(-c4ccccc4)[nH]c3c2)n1	?	4.8µM	16µM	3.2µM	?	0
COc1ccc(-c2cc3c(nn2)-c2ccccc2C3=O)cc1	0	0.169µM	1.12µM	?	0.1µM	5.01µM
Cc1ccc2nc(-c3ccc(Cl)c(NC(=O)c4ccc5c(c4)OCCO5)c3)oc2c1	-	11µM	0	-	-	-
CCOc1ccc(-c2nc(-c3ccc(OC)cc3)no2)cc1OCC	0	0	0	0	0	0
O=c1cc(O)c2sc3nc(C(F)(F)F)c4c(c3c2[nH]1)CCCCC4	0	19µM	0	0	0	0
S=c1[nH]nc(COc2ccccc2)n1/N=C/c1c(Cl)cccc1Cl	0	0	-	0	0	-
CCOc1ccc(N2CC(=O)N(c3ccc(OCC)cc3)CC2=O)cc1	0	0	0	0	0	0
Cc1ccc(NC(=O)CSc2nnc3n2CCCCC3)cc1	0	0	0	0	0	0
COc1ccc(-c2[nH]c(-c3cccc(OC)c3)nc2SCC(=O)Nc2ccc3c(c2)OCO3)cc1	-	0	0	-	-	-
COc1cc([N+](=O)[O-])ccc1NC(=O)NCC1CCN(Cc2ccc(Cl)cc2)CC1	0	0	-	0	0[1.84 µM]	-
COc1ccccc1C(=O)OCc1cc(=O)n2nc(C3CC3)sc2n1	-	0	-	-	-	-
C/C(=N\Nc1ccc([N+](=O)[O-])cc1)c1ccco1	?	7.6µM	-	?	3.5µM	0
SMILES	ELG1 genotox	FLuc modulator	SMN2 splice enh	NPC1 promoter act	Rab9 prom act	KinaseGlo FLuc
O=C(OCC(=O)N1CCOCC1)c1ccc2ccccc2c1O	?	16.9µM	-	3.16µM	3.98µM	-
Cc1ccn2c(C(=O)c3ccc(Cl)cc3)cnc2c1	1.16µM	2.13µM	0	3.55µM	1.41µM	0
CCN1C(=O)c2ccccc2Sc2ccc(C(=O)NCCCN(CC(C)C)CC(C)C)cc21	0	0	-	0	0	-
CN(c1cccc(NC(=O)Nc2cccc(Cl)c2)c1)S(C)(=O)=O	0	17µM	0	0	0	0
Cc1c(C(=O)OCCOc2ccccc2)[nH]c2c1C(=O)CC(c1ccccc1)C2 (stereo not given)	-	0	0	-	-	-
C/C(N)=C(/C#N)C(=O)CSc1nnc(Nc2cccc(C)c2C)s1	0	16.9µM	?	?	?	0
COc1ccccc1OCc1cc(C(=O)N2CC3C[C@@H]4CC2C[C@H](C3)C4)no1	?	16.9µM	-	4.47µM	3.55µM	-
C(=N\Nc1nc(-c2ccccc2)cs1)/c1ccncc1	0	11µM	-	3.2µM	?	0
Cc1c(C(=O)c2ccccc2)oc2ccc3ccccc3c12	?	4.8µM	-	?	3.2µM	-
O=S(=O)(Nc1cccc(S(=O)(=O)N2CCCCC2)c1)c1ccccc1F	0	-	-	-	-	-
CN(C)c1cccc(C(=O)Nc2cccc(F)c2)c1	?	19µM	14µM	2.2µM	2.8µM	0
COC(=O)c1ccc(NC(=O)CCOc2ccccc2)cc1	0	0	0	0	0	0
C[C@@H](NC(=O)c1nc[nH]c1C(=O)NCC(=O)OCc1ccccc1)c1ccccc1	0	0	-	0	0	-
CCOC(=O)c1cnc2ccc(C(=O)OC)cc2c1Nc1ccccc1CC	-	0	0	-	-	-
CCc1cccc(NC(=O)c2oc3ccc4c(c3c2C)C(=O)CC(C)(C)O4)c1	-	0.849µM	-	-	-	-
Cc1c(CCC(=O)O)c(=O)oc2cc(OCc3ccccc3Br)ccc12	0	?	-	0	0	-
COc1ccc(/C=N/NC(=O)c2ccoc2C)cc1CN1CCN(c2ccc(F)cc2)CC1	0	?	-	0	0	-
CC(C)C(=O)Nc1ccc(NC(=O)c2ccccc2Cl)nc1	16.4µM	21.3µM	-	?	3.16µM	0
Cc1cccc(N(C)S(=O)(=O)c2nnc(NC(=O)c3ccco3)s2)c1	0	0	-	0	0	-
COc1ccccc1NC(=O)Nc1ccc(C)cn1	0	?	-	0	0	-
N/C(=N\OC(=O)c1ccc(F)cc1)c1ccccc1	?	0.169µM	0	?	?	8.91µM
COc1cccc(Nc2ncc3nc(C)c(=O)n(CCC#N)c3n2)c1	-	-	0	-	-	0
Cc1cc(N)n(-c2ccccc2)n1	0	0	0	0	0	0
Nc1c(C(=O)Nc2ccccc2)nnn1-c1ccc2c(c1)OCCO2	0.18µM	0.85µM	-	0.22µM	0.1µM	-
Brc1ccc(C2=Nc3cccc4cccc(c34)N2)o1	0	12µM	0	0	0	0
SMILES	ELG1 genotox	FLuc modulator	SMN2 splice enh	NPC1 promoter act	Rab9 prom act	KinaseGlo FLuc
CCN(CC)c1ccc(NC(=O)c2sc3ccccc3c2Cl)cc1	-	?	0	-	-	-
COc1ccc(-c2nc(SCC(=O)NCCc3ccccc3)n[nH]2)cc1	-	17µM	-	-	-	-
CCOc1ccc(N=CNc2ccc(OCC)cc2)cc1	0	?	-	0	0	-
CCc1ccc(/C=C2/SC(=S)N(CCC(=O)Nc3cccc(C(=O)O)c3)C2=O)cc1	?	2.13µM	-	?	0	-
O=C(c1coc2ccc(O)cc12)C1CC1	0	0	0	0	0	0
Cc1cc(NC(=O)CSCC(=O)Nc2nc3ccc(F)cc3s2)no1	0	0	-	0	0	-
